Shown is part of a subset that was picked to be rich in hits.
RE007 growth inh – less growth of the S. pombe RE007 Vpr strain; S. pombe RE007 Vpr strain, BacTiter-Glo ATP luminescence, 24 h; Potency, µM (titrated, usually from 92.2 µM), without a hit: top-dose activity change, negative = less growth, actives largely listed as inhibitors; 360,000 tested, 0.21% active; AID 651644; active = well fitted falling curve with a large enough effect; inconclusive = small, poorly fitted or top-dose-only effect; inactive = no such curve, though single readings can be large or run the other way; also: potency is read from the fitted curve at half-maximal effect; % is scaled to controls: 0 for no effect and ±100 for the full control effect; nearly all actives have a fitted effect of over 50% in size
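Fission yeast strain RE007, carrying one chromosomally integrated HIV-1 vpr copy, was seeded at OD 0.01 in PMG+AL medium with 23 nL pinned compound. After 24 h at 30 °C and 99% humidity, viability was read by BacTiter-Glo luminescence.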
Tb PYK inh – inhibitors of Trypanosoma brucei pyruvate kinase; Q57TT1; Potency, µM (series often up to 76.8 µM), inactives show at the top dose activity, negative = inhibition, most hits filed as inhibitors; TbPYK enzyme, Kinase-Glo Plus ATP luminescence, 45 min; 410,000 tested, 0.12% active; also: potency is read from the fitted curve at half-maximal effect; % is scaled to controls: 0 for no effect and ±100 for the full control effect; nearly all actives have a fitted effect of over 50% in size
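In this concentration-response screen, enzyme-free wells defined baseline while DMSO plates tracked drift. Each reaction combined TbPYK, substrate, compound and 130 uM ADP for 45 min at room temperature. Kinase-Glo Plus luminescence gave the signal.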
LmPK inh – LmPK (Leishmania mexicana) enzyme inhibition; 290,000 tested, 0.37% active; AID 1721; Potency, µM (titrated, usually from 57.5 µM), inactives show at the highest dose activity change, negative = inhibition, most hits filed as inhibitors; Q27686; purified LmPK, Kinase-Glo ATP luminescence, 1 h; also: potency is read from the fitted curve at half-maximal effect; % is scaled to controls: 0 for no effect and ±100 for the full control effect
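Purified LmPK (0.1 nM) with 0.5 mM PEP and 0.1 mM ADP in imidazole buffer pH 7.2 with MgCl2/KCl, 1 h at room temperature. ATP formed was read by luciferase luminescence and normalized to no-enzyme and uninhibited controls.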
Shiga inhibitor – inhibitors of Shiga toxin in Vero cells. 290,000 tested, 9.2% active. AID 2315. Vero cells, Shiga toxin protein synthesis inhibition reporter. inhibition, % at 38.7 µM; in the data active = inhibition mostly above about 28%, no sharp cut-off; inactive = mostly below about 43%; also: 0% is about no effect
FBPA Giardia inh – inhibitors of Giardia lamblia fructose-1,6-bisphosphate aldolase. Potency, µM (series often up to 59.6 µM), without a hit: at the highest dose activity, negative = inhibition, usual class: inhibitors. 290,000 tested, 0.71% active. purified Giardia FBPA. A8B2U2; also: potency is read from the fitted curve at half-maximal effect; % is scaled to controls: 0 for no effect and ±100 for the full control effect; nearly all actives have a fitted effect of over 55% in size
Target sequence (A8B2U2 whole entry, looked up): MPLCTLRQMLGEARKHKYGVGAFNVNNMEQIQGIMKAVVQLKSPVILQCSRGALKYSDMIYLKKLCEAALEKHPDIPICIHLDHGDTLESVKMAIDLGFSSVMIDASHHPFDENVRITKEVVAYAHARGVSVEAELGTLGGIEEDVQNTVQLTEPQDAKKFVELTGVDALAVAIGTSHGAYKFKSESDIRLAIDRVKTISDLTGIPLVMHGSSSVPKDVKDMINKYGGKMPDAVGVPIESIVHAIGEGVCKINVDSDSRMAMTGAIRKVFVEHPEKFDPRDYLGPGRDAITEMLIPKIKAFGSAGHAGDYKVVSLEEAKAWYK
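Giardia FBPA (40 nM reagent) was preincubated 10 min at RT with compound (up to 57.5 uM final), then substrate plus GAPDH/TPI/NAD/arsenate coupling system with diaphorase/resazurin was added; resorufin fluorescence (525/598 nm) was read after 20 min.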
CHX counter – affects cycloheximide protein synthesis inhibition readout, counter-screen; cell reporter, cycloheximide protein synthesis inhibition counterscreen; max response, %; 300,000 tested, 12% active; AID 2314; in the data active = max response mostly above about 13%, no sharp cut-off; inactive = mostly below about 14%; also: read at 38.3 µM for the half of the compounds with a filed dose; 0% is about no effect
* marks the source's active call; other numbers are inactive results; ? = inconclusive; · = no result given; ! = not confirmed by another sample; [ ] = dose if it differs, or a comment. Unless noted, calls follow the shape of the dose curve; as a rule, active = well fitted curve in the direction sought with a large enough effect; inconclusive = small, poorly fitted or top-dose-only effect, or another doubt; inactive = no such curve, though single readings can be large; an effect the other way counts as inactive or inconclusive.

SMILES | RE007 growth inh | Tb PYK inh | LmPK inh | Shiga inhibitor | FBPA Giardia inh | CHX counter
COc1ccc(CCc2nnc(CCC(=O)NCc3ccc4ncccc4c3)o2)cc1 | 5% | 0% | -1% | 34 | 1% | 17*
COc1ccc(-c2nc(CSc3nncn4c3cc3sccc34)c(C)o2)cc1OC | · | 3% | · | · | · | ·
CCOC(=O)c1ccccc1NC(=O)Cn1c(=O)n(CCCC(=O)NCc2ccc3c(c2)OCO3)c(=O)c2ccccc21 | · | -13% | · | · | · | ·
CC(CN(C)C)CN1c2ccccc2S(=O)(=O)c2ccccc21 (configuration not stated) | · | 3% | · | · | · | ·
CCOC(=O)c1cn2nc(Oc3ccc(NC(C)=O)cc3)ccc2n1 | -7% | 9% | -2% | 59* | 2% | 25*
O=S(=O)(CCc1ccccc1)c1nc2ccccc2s1 | · | · | · | · | 2% | ·
COc1cc([N+](=O)[O-])ccc1NC(=O)N1CCC2(CC1)Nc1ccccc1-n1cccc12 | · | -2% | · | · | · | ·
Cc1ccccc1/C=N\NC(=O)c1ccc(Cn2cccn2)o1 | -5% | -4% | -4% | 32 | 2% | 5
O=c1cc(-c2ccc3c(c2)OCCO3)oc2ccc(Cl)cc12 | -9% | -7% | 7% | 76* | 3% | 47*
CC(=O)N1CCN(C(=O)c2ccco2)CC1 | -4% | 2% | 0% | -2 | -4% | 3
CC(=O)c1ccc(NC(=O)COC(=O)/C=C/c2cccs2)cc1 | -8% | -11% | · | · | · | ·
COc1ccc(-c2csc(NC(=S)NC(=O)/C=C/c3ccc(C(C)C)cc3)n2)cc1OC | 4% | 4% | 5% | 14 | -18% | 23*
Cc1ccc(NC(=O)c2cnn(-c3ccccc3)c2C)cc1C | 5% | -11% | -8% | 39 | -20% | 16
CC1=C(c2ccc(Cl)cc2)S(=O)(=O)NC1=NCCCN1CCN(c2cc(C)ccc2C)CC1 | · | -4% | · | · | · | ·
N#CCSc1nc2ccc(N3CCCCC3)cc2c(=O)n1Cc1ccccc1 | 7% | -8% | 4% | 38* | -24% | 21*
CCN(CC)CCN(C(=O)c1ccccc1OC)c1nc2ccc(F)cc2s1 | -22% | 4% | 0%[11.5 µM] | 59 | -4% | 20*
CCCCC(=O)Nc1cc2nn(-c3ccc(OC)cc3)nc2cc1C | 3% | 1% | 16% | -5 | 4% | 10
O=C1c2cccnc2C(=O)N1c1cccc(-c2nc3ccccc3o2)c1 | -7% | -2% | 11% | 68* | -8% | 34*
COc1ccc(OC)c(N=c2oc3c(OC)cccc3cc2C(=O)NCc2ccco2)c1 | 18%[3.69 µM] | · | 1% | 54 | -4% | -1
COc1ccc(OCC(=O)N2CCc3ccccc32)c([N+](=O)[O-])c1 | -1% | -2% | · | · | · | ·
COc1cc(Cl)ccc1OCc1cc(C(=O)N2CCCCCC2)no1 | -8% | -10% | -11% | 74* | · | 32*
Cc1ccc2nc(Nc3ccc(C)c(C)c3)c3nncn3c2c1 | -2% | 2% | -1% | 28* | 7% | 12
Cc1ccc(-c2nn(-c3ccccc3)cc2C(=O)Nc2ccc(C(=O)O)cc2)cc1 | -20% | -10% | -3% | 48* | 25% | 21*
Cc1ccc(OCc2ccc(-c3nc(C#N)c(N4CCC(C)CC4)o3)o2)cc1 | · | 0% | · | · | · | ·
CN(C)c1ccc(N=Cc2nc(-c3ccccc3)oc2OC(=O)c2ccccc2)cc1 | ? | -1% | -1% | 34* | -3% | 34*
SMILES | RE007 growth inh | Tb PYK inh | LmPK inh | Shiga inhibitor | FBPA Giardia inh | CHX counter
COc1cc(C2NC(=O)c3c(sc4c3CCN(C)C4)N2)ccc1OC(=O)c1ccccc1 (configuration not stated) | · | -1% | · | · | · | ·
O=c1c2ccccc2ncn1-c1ccc(Cl)cc1 | 6% | -18% | -2% | 42*! | 0% | 29*
COc1ccc(Nc2nnc(SCC(=O)NC3CC3)s2)cc1 | 1% | 23% | · | · | · | ·
O=C1CC(N2CCN(c3nc4ccccc4s3)CC2)C(=O)N1c1ccc(F)cc1 (configuration not stated) | ? | 1% | 3% | -6 | 0% | -6
CSc1ncc(C(=O)Nc2cc(Cl)ccc2C)c(-c2ccccc2)n1 | · | -3% | · | · | · | ·
CCOC(=O)c1ccc(NC(=O)C2CCN(S(=O)(=O)Cc3ccccc3)CC2)cc1 | · | -5% | · | · | · | ·
Cc1cc(C(=O)CSc2nnnn2-c2ccccc2)c(C)n1CC1CCCO1 (configuration not stated) | -9% | -4% | 1% | 49* | -2% | 58*
O=C(NNC(=S)NC1CCCCC1)c1cccs1 | 18% | -11% | 6% | 21 | -2% | 11
Cc1c(C(=O)Nc2ccccc2F)sc2ncn(CC(=O)N3CCOCC3)c(=O)c12 | 15% | 2% | 4% | -8 | -6% | 15
O=C(Nc1ccc2nc3n(c(=O)c2c1)CCCCC3)c1ccccn1 | 0% | -5% | -14% | 59* | -2% | 36*
CCCCn1nc(C(=O)NNC(=O)c2ccncc2)c2ccccc2c1=O | -2% | -2% | -4% | 20* | · | 40*
CCCCC(CC)CNC(=O)c1ccc2c(=O)n(CCOC)c(=O)[nH]c2c1 (configuration not stated) | · | -1% | · | 2 | · | -7
CC1=C(C(N)=O)N2C(=O)[C@@H](NC(=O)Cc3ccccc3)C2SC1 (some centres not stated) | · | · | · | · | 0% | ·
CCOC(=O)C1(CCCc2ccccc2)CCN(C(=O)c2cncs2)CC1 | 13% | -5% | 4% | 11 | 2% | -3
O=C(/C=C/c1ccccc1)NCc1ccco1 | -15% | 1% | 3% | 69* | 1% | 30*
Cc1c(NS(C)(=O)=O)cccc1-c1nc2cccnc2s1 | -4% | 0% | -1% | 154* | 2% | 32*
O=C(CSc1nnc(SCc2ccccc2)s1)N/N=C/C=C\c1ccco1 | 3% | -14% | 2% | -9 | -28% | -3
COC(=O)C1=C(C)N(C)C(C)=C(C(=O)OC)C1c1ccsc1 | -2% | -3% | 2% | -16 | 0% | -3
O=S(=O)(c1cccc(Cl)c1)c1nnn2c1nc(NCc1ccc3c(c1)OCO3)c1sccc12 | · | 2% | · | · | · | ·
CC(=O)c1c(Nc2ccc3c(c2)OCCO3)oc(C)cc1=O | -1% | 1% | -3% | 118* | ? | 52*
CC1CCCN(C(=O)CCc2nnc(-c3ccc4c(c3)OCO4)o2)C1 (configuration not stated) | 34% | -10% | -6% | 101* | · | 37*
COc1ccc(-c2nc(CS(=O)(=O)CC(=O)Nc3ccc(Cl)cc3)c(C)o2)cc1 | 3% | 1% | -1% | 40* | 5% | 19*

Screening data: PubChem BioAssay, National Center for Advancing Translational Sciences (NCATS)
